Measured values: PubChem BioAssay (NCATS)
“And” between values parts separate entries of the source, which are not always exact repeats. Identical values can stand only once. Records with an inconclusive call do not appear. The source made the active and inactive calls. Calls follow the shape of the dose curve; as a rule, active = well fitted curve in the direction sought with a large enough effect; inconclusive = small, poorly fitted or top-dose-only effect, or another doubt; inactive = no such curve, though single readings can be large; an effect the other way counts as inactive or inconclusive.

Legend:
[1] = target: Glutathione peroxidase 1 (Homo sapiens) (UniProt P07203); test: Primary qHTS Assay for Inhibitors of Recombinant Selenoprotein Glutathione Peroxidase 1 (GPX1) (AID 1845191); also: nearly all actives have a fitted effect of over 65% in size; as to activity, negative = inhibition: % is scaled to controls: 0 for no effect and ±100 for the full control effect
Glutathione peroxidase 1 (Homo sapiens), sequence (P07203 whole entry, looked up): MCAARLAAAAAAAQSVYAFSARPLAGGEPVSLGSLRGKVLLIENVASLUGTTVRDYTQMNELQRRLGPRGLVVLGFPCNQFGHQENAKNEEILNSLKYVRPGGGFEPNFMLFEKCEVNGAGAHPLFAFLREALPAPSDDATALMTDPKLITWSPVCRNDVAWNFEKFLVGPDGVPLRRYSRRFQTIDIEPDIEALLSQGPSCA
How it was run: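 Recombinant GPX1 (10 nM final) was preincubated with compound for 30 min at room temperature, then reacted with 1 mM GSH, 0.5 mM CHP, 0.5 mM NADPH and 100 nM glutathione reductase; NADPH fluorescence (340/450 nm) was read at 0 and 15 min.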

[2] = target: Phospholipid hydroperoxide glutathione peroxidase GPX4 (Homo sapiens) (UniProt P36969); test: Primary qHTS Assay for Inhibitors of Recombinant Selenoprotein Glutathione Peroxidase 4 (GPX4) (AID 1845192); also: nearly all actives have a fitted effect of over 65% in size; as to activity change, negative = inhibition: series mostly up to about 50 µM; % is scaled to controls: 0 for no effect and ±100 for the full control effect
Phospholipid hydroperoxide glutathione peroxidase GPX4 (Homo sapiens), sequence (P36969 whole entry, looked up): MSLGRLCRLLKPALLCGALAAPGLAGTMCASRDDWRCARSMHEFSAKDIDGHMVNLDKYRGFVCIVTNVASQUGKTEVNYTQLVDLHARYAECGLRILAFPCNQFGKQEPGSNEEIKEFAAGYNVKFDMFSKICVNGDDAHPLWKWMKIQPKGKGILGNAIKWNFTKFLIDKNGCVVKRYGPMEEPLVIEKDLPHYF
How it was run: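 GR-coupled readout: 100 nM GR, 1 mM GSH, 0.5 mM NADPH; NADPH fluorescence (ex 340/em 450 nm) read at t=0 and after 15 min RT. GPX4 200 nM, preincubated 30 min with compound; substrate 0.5 mM CHP.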

[3] = target: Luciferin 4-monooxygenase (Photinus pyralis) (UniProt P08659); test: Primary firefly luciferase (FLuc) qHTS assay for identification of artifact compounds. (AID 1845220); also: nearly all actives have a fitted effect of over 60% in size;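 as to activity change, negative = inhibition: series mostly up to about 54 µM; plate controls were DMSO vehicle for no effect and no enzyme for full effect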
How it was run: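 qHTS, 15 min compound preincubation with substrate (10 uM luciferin, 10 uM ATP) at RT, then 10 nM FLuc; 5 min; luminescence; % inhibition vs no-enzyme/DMSO controls, 4-parameter Hill fit.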

[4] = Primary fluorescence-based thiol-reactive (MSTI) qHTS assay for identification of artifact compounds. (AID 1845221); also: nearly all actives have a fitted effect of over 65% in size; also: potency is read from the fitted curve at half-maximal effect;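 as to activity change, negative = thiol reactive: series mostly up to about 54 µM; thiol-reactive compounds lower the probe fluorescence signal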
How it was run: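 First, 4 uM MSTI in 2% DMSO/PBS pH 7.4 was dispensed; next, compounds were added; then plates sat 1 h at room temperature without light. Finally, emission at 598 nm was recorded.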

[5] = test system: Nanoluciferase (engineered Oplophorus gracilirostris luciferase); test: Primary Nanoluciferase (NLuc) qHTS assay for identification of artifact compounds. (AID 1845222); also: potency is read from the fitted curve at half-maximal effect;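 as to activity, negative = inhibition: series mostly up to about 54 µM; 0% = DMSO and -100% = no enzyme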
How it was run: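 Luminescence read-out of secreted NLuc in S16 cell conditioned medium (1:55); compounds tested with 15 min RT preincubation, then Nano-Glo substrate 1:100, 5 min. % inhibition vs no-enzyme and DMSO controls, 4-parameter Hill fit.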

CCC(CCO[C@@H]1O[C@H](CO[C@H]2OC[C@](O)(CO)[C@H]2O)[C@@H](O)[C@H](O)[C@H]1O)C(C)(C)O (stereo not given in full)
inactive: Potency [1] | Potency [2] | Potency [3] | Potency [4] | Potency [5]

C[C@@H]1O[C@@H](O[C@H]2[C@H](O[C@H]3CC[C@@]4(C)C(CC[C@]5(C)C4CC=C4[C@@H]6CC(C)(C)CC[C@]6(C(=O)O)CC[C@]45C)[C@]3(C)CO)OC[C@H](O)[C@@H]2O)[C@H](O)[C@H](O[C@@H]2OC[C@@H](O)[C@H](O)[C@H]2O)[C@H]1O (stereo not given in full)
inactive: Potency [1] | Potency [2] | outcome [3] inactive [at 11.6 µM] | activity change, negative = thiol reactive [4] 366% [at 11.5 µM] | activity, negative = inhibition [5] 0.957% [at 11.6 µM]

Cc1cccc(-c2[nH]c(CNc3ccccc3F)nc2-c2ccc3ncnn3c2)n1
inactive: Potency [1] | Potency [2] | Potency [3] | Potency [4] | Potency [5]

C=C1CCC2C(C)(CO[C@@H]3O[C@H](CO)[C@@H](O)[C@H](O)[C@H]3O)C(O)CCC2(C)C1C(=O)CC1=CCOC1=O (stereo not given in full)
active: Potency [4] 10.3 µM
inactive: Potency [1] | Potency [2] | Potency [3] | Potency [5]

CCCCNC(=O)[C@@H]1Cc2ccccc2N1C(=O)[C@@H](N)CC
inactive: Potency [1] | Potency [2] | Potency [3] | Potency [4] | Potency [5]

C=C1C2(CCC(=O)OC2(C)C)CC(OC(=O)/C(C)=C/C)C2(C)C13OC14C(=O)OC(C)(C(=O)C12C(=O)OC4C)C3OC(C)=O (stereo not given)
inactive: Potency [1] | Potency [2] | Potency [3] | Potency [4] | Potency [5]

COC(=O)c1ccc(O[C@@H]2O[C@H](CO)[C@@H](O)[C@H](O)[C@H]2O)c(OC)c1
active: Potency [4] 16.5 µM
inactive: Potency [1] | Potency [2] | Potency [3] | Potency [5]

C=C1CC[C@H]2[C@@H](/C=C(\C)C(=O)[C@@]3(OC(C)=O)C[C@H](C)[C@H](OC(C)=O)[C@@H]3[C@H]1OC(C)=O)C2(C)C
inactive: Potency [1] | Potency [2] | Potency [3] | Potency [4] | Potency [5]

CC(c1c[nH]c2ccccc12)C(O)C(=O)O (stereo not given)
active: Potency [4] 10.6 µM
inactive: Potency [1] | Potency [2] | Potency [3] | Potency [5]

O=c1ccn(C2OC(CO)C(O)C2O)c(=O)[nH]1 (stereo not given)
inactive: Potency [1] | Potency [2] | Potency [3] | Potency [4] | Potency [5]

CC(=O)O[C@@]1(C)C[C@@H](O)[C@]2(O)C=CO[C@@H](O[C@@H]3O[C@H](CO)[C@@H](O)[C@H](O)[C@H]3O)[C@@H]21
inactive: Potency [1] | Potency [2] | Potency [3] | Potency [4] | Potency [5]

CC(=O)O[C@@H]1[C@H](O[C@@H]2O[C@H](CO)[C@@H](O)[C@H](O)[C@H]2O)[C@@H](O[C@@H]2O[C@@H](C)[C@H](O)[C@@H](O[C@@H]3O[C@H](CO)[C@@H](O)[C@H](O)[C@H]3O)[C@H]2O)[C@H](OC(=O)C23CCC4(C)C(=CCC5C6(C)CC(O)C(O[C@@H]7O[C@H](C(=O)O)[C@@H](O)[C@H](O)[C@H]7O)C(C)(C(=O)O)C6CCC54C)C2CC(C)(C)CC3O)O[C@@H]1C (stereo not given in full)
inactive: outcome [1] inactive [at 9.52 µM] | activity change, negative = inhibition [2] 1.73% [at 9.73 µM] | outcome [3] inactive [at 11.6 µM] | activity change, negative = thiol reactive [4] 205% [at 11.5 µM] | activity, negative = inhibition [5] 0% [at 11.6 µM]

CC(=O)c1c(O)cc2cccc3c2c1CC(C)(O)O3 (stereo not given)
inactive: Potency [1] | Potency [2] | Potency [3] | Potency [5]
active: Potency [4] 5.32 µM

C[C@@H]1O[C@@H](O[C@H]2[C@H](O)[C@@H](O)[C@H](OC[C@H]3O[C@@H](OC(=O)[C@]45CCC(C)(C)C[C@H]4C4=CCC6[C@@]7(C)C[C@H](O)[C@H](O[C@@H]8O[C@H](CO)[C@@H](O)[C@H](O)[C@H]8O)[C@@](C)(C(=O)O)C7CC[C@@]6(C)[C@]4(C)CC5)[C@H](O[C@@H]4O[C@H](CO)[C@@H](O)[C@H](O)[C@H]4O)[C@@H](O)[C@@H]3O)O[C@@H]2CO)[C@H](O)[C@H](O)[C@H]1O (stereo not given in full)
inactive: outcome [1] inactive [at 9.52 µM] | activity change, negative = inhibition [2] 0.162% [at 9.73 µM] | outcome [3] inactive [at 11.6 µM] | activity change, negative = thiol reactive [4] 1.9% [at 11.5 µM] | activity, negative = inhibition [5] 4.14% [at 11.6 µM]

O=C(/C=C/c1ccc(O)c(O)c1)OCc1ccccc1O[C@@H]1O[C@H](CO)[C@@H](O)[C@H](O)[C@H]1O
active: Potency [4] 0.922 µM
inactive: Potency [1] | Potency [2] | Potency [3] | Potency [5]

NC(=O)[C@H]1CCCCc2c1[nH]c1ccc(Cl)cc21
inactive: Potency [1] | Potency [2] | Potency [3] | Potency [4] | Potency [5]

c1ccc(C(OC2CCN(CCCc3nn[nH]n3)CC2)c2ccccc2)cc1
inactive: Potency [1] | Potency [2] | Potency [3] | Potency [4] | Potency [5]

CCC[C@@H]1C[C@@H](C(=O)N[C@@H]([C@H]2O[C@H](SC)[C@H](OP(=O)(O)O)[C@@H](O)[C@H]2O)[C@H](C)Cl)N(C)C1
inactive: Potency [1] | Potency [2] | Potency [3] | Potency [4] | Potency [5]

COc1c(C)c(C(=O)c2ccc(N)c(C(=O)O)c2)n2ccccc12
active: Potency [4] 4.74 µM and 5.32 µM | Potency [5] 9.53 µM
inactive: Potency [1] | Potency [2] | Potency [3]

COC1CC(=O)CCC(C)OC(=O)CC1O (stereo not given)
inactive: Potency [1] | Potency [2] | Potency [3] | Potency [4] | Potency [5]

CON(C)C(=O)N1N=C(c2cc(F)ccc2F)S[C@@]1(CCCN)c1ccccc1
inactive: Potency [1] | Potency [2] | Potency [3] | Potency [4] | Potency [5]

C=C1CC2(C(=O)O)CC1CCC2C1(C)CCCC2(C)C(=O)OC(O)C21 (stereo not given)
inactive: Potency [1] | Potency [2] | Potency [3] | Potency [4] | Potency [5]
